# An excerpt weighted towards active compounds, which were near 3.7% of everything screened.
# ATXN2 expr inh: reduces ATXN2 reporter expression in HEK-293 cells. Potency, µM (top dose mostly 57 µM), for the others: at the top dose activity change, negative = inhibition, most hits filed as inhibitors. HEK-293 ATXN2-luciferase reporter, luminescence, 24 h. AID 1745845. actives 0.72% (n = 360,000); further: on the % scale 0 is the no-effect control and ±100 the full control effect; nearly all actives have a fitted effect of over 55% in size
#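 ATXN2-luciferase reporter cells (luciferase flanked by upstream and downstream ATXN2 gene portions) were treated 24 h at 37 °C with compounds at up to 57 uM. SteadyGlo luminescence gave expression; GF-AFC fluorescence gave viability.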
# HepG2 viability: counter-screen for TGF-b inhibitors: cytotoxicity in HepG2 cells | HepG2 CAGA-GFP viability, ATP luminescence, 18 h | Potency, µM (top dose mostly 46.1 µM), for inactives: at the highest dose activity change, negative = cytotoxicity, usual class: cytotoxic | actives 0.76% (n = 410,000) | AID 588856
#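 CellTiter-Glo luminescence gave cytotoxicity after 18 hours at 37 degrees C. The cells were HepG2 CAGA-GFP in 1% FBS DMEM, stimulated with 500 pg/mL TGF-beta after compound addition. %Activity was normalised to no-cell wells (complete cell-killing) and DMSO (no toxicity), and curves were fitted and classified.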
# GLP-1R agonist: activates the human GLP-1 receptor; Potency, µM (highest dose often 45.6 µM), for the others: at the top dose activation, most hits filed as activators; HEK293 GLP-1R CRE-luciferase, luminescence, 4-6 h; cells express a hypersensitive GLP-1R form; actives 0.007% (n = 380,000); further: % of control where 0% means no effect
# Target sequence (P43220 whole entry, looked up): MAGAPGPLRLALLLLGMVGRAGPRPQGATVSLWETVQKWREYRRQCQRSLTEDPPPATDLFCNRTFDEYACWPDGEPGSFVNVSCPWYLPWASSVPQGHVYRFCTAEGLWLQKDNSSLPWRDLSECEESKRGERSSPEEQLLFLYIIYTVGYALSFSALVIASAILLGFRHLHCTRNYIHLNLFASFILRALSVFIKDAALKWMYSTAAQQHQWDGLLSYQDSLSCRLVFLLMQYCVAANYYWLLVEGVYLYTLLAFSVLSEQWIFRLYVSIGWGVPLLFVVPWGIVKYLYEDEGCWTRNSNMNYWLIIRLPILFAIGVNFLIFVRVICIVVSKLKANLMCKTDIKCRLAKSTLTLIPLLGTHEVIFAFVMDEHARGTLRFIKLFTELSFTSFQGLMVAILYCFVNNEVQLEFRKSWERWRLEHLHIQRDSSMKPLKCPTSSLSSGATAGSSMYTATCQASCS
# GLP1R inv ag: GLP-1 receptor (human) inverse agonism; AID 624417; P43220; actives 1.6% (n = 410,000); HEK293 GLP-1R CRE-luciferase, luminescence, 24 h; GLP-1R form is constitutively active; Potency, µM (highest dose often 38.3 µM), without a hit: top-dose activity change, negative = inhibition, most hits filed as inhibitors; further: on the % scale 0 is the no-effect control and ±100 the full control effect; nearly all actives have a fitted effect of over 55% in size
#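 qHTS in 1536-well format: reporter HEK293 cells expressing constitutive GLP-1R activity in DMEM + 10% Nu serum, 24 hr with compounds at 37 deg C, luminescence read after 12 min with detection reagent.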
# ATXN viability: reduces viability in counter-screen for ATXN expression inhibitors | S2 cells (HEK-293 line with an ATXN2-luciferase reporter) viability, CellTiter-Fluor protease fluorescence, 24 h | Potency, µM (doses to about 56.7 µM), hits mostly cytotoxic | actives 0.49% (n = 400,000) | AID 651635; further: nearly all actives have a fitted effect of over 40% in size
# TGFb inhibitor: inhibitors of TGF-b signaling; actives 1.2% (n = 410,000); HepG2 CAGA-GFP TGF-b/SMAD3 reporter, GFP fluorescence, 18 h; TGF-beta stimulated, 500 pg/mL final; Potency, µM (highest dose often 46.1 µM), for the others: at the top dose activity, negative = inhibition, actives largely listed as inhibitors; AID 588855; further: on the % scale 0 is the no-effect control and ±100 the full control effect; nearly all actives have a fitted effect of over 65% in size
#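 Per well, imaged GFP fluorescence of HEPG2 CAGA-GFP cells gives the signal; cells get compound, then TGF-beta (500 pg/mL final), 18 h at 37 degrees C; %Activity versus -TGF-beta and +DMSO controls.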
# Active calls of the source: *; i = inactive; ? = inconclusive; . = no result given; ! = a repeat was not active; [ ] = remark or other dose. The call rests on the fitted dose curve; in most records, active means well fitted curve in the direction sought with a large enough effect; inconclusive means small, poorly fitted or top-dose-only effect, or another doubt; inactive means no such curve, though single readings can be large; an effect the other way counts as inactive or inconclusive. Potency means the concentration at half of the fitted maximal effect.
SMILES,ATXN2 expr inh,HepG2 viability,GLP-1R agonist,GLP1R inv ag,ATXN viability,TGFb inhibitor
CCc1ccc(N2C(=O)N(CC(=O)C(C)(C)C)c3ccccc3S2(=O)=O)cc1,16%,-30%,0%,10%,i,-13%
O=C1[C@H]2[C@@H](c3ccc(Cl)cc3)N3C(=O)N(c4cccc(Cl)c4)C(=O)[C@@]3(Cc3ccc(Cl)cc3)[C@H]2C(=O)N1C1CCCCC1,8%,1%,-6%,4µM*,i,?
CN(N=O)c1ccc(/C=C/c2ccnc3ccccc23)cc1,.,-29%,.,.,.,-5%
COc1ccc(SC[C@H](C)CN2CC[C@H](C(C)(C)C)CCC2=O)cc1,?,20µM*!,3%,?,?,?
CCCOc1ccc(NC(=O)CC2C(=O)N(CC)C(=S)N2CCCN2CCN(Cc3ccccc3)CC2)cc1 (stereo not drawn),?,-106%,-3%,7.1µM*,?,?
Cc1cc(Cl)ccc1NC(=O)CN1C(=O)CSc2ccc(S(=O)(=O)N3CCOCC3)cc21,-4%,-11%,5%,11µM*,i,?
CS(=O)(=O)c1ccc2nc(NC(=O)c3cccs3)sc2c1,?,10µM*,-22%,?,i,-22%
FC(F)(F)c1cccc(NC(=S)Nc2ccc(Cl)c(Cl)c2)c1,?,-27%,0%,?,i,?
COc1cccc(C(=O)C2CCCN(Cc3cn[nH]c3C3CCCCC3)C2)c1 (stereo not drawn),-15%,-20%,14%,10µM*,i,-13%
CCCC(=O)Oc1ccc2[nH]c(C(=O)c3cc4ccccc4[nH]3)cc2c1,.,-25%,.,.,.,-24%
COc1ccc(-n2ccn(CC(=O)NCCc3ccccc3)c(=O)c2=O)cc1OC,.,3%,.,1%,.,-9%
COC(=O)c1sccc1S(=O)(=O)N(CC(=O)Nc1cc(C)ccc1C)c1ccc(C)c(C)c1,-18%,-35%,.,13µM*,i,?
CC1(Cc2ccc(Cl)c(Cl)c2)C(=O)Nc2ccc(S(=O)(=O)NC3CCCCC3)cc21 (stereo not drawn),-13%,-97%,-4%,?,i,13µM*
Cc1cccc(N(CC(O)Cn2c3ccccc3c3ccccc32)S(=O)(=O)c2ccc(F)cc2)c1 (stereo not drawn),?,-99%,.,13µM*,.,?
COc1ccc(/C=N/NC(=O)c2ccco2)cc1Cn1nc(C)cc1C,14%,2%,0%,13%,i,10%
Clc1ccccc1C(c1ccccc1)(c1ccccc1)n1ccnc1,?,20µM*,4%,10µM*,?,?
Cc1ccc2c(c1)[C@H]1[C@H](CO2)[C@H](c2ccccc2)[C@]2(C)C(=O)Nc3ccc(Br)cc3C(=O)N12,-4%,-8%,-6%,3.2µM*,i,1%
CCOc1ccc(OCC(=O)Nc2ccccc2N2CCCC2)cc1,-18%,-4%,4%,10µM*,i,-10%
COc1ccc(S(=O)(=O)n2nc(C)c(S(=O)(=O)N3CCCCCC3)c2C)cc1C,3%,3%,-1%,9%,?,0%
Cc1ccc(NS(=O)(=O)c2cc(-c3cnc(C4CC4)o3)ccc2C)cc1Cl,-8%,11µM*,.,?,i,7.1µM*
O=C(NC1CCCCCCC1)c1cc(F)c(F)cc1Cl,29%,-8%,8%,?,i,-6%
CCCc1ccc(OCc2ccc(C(=O)Nc3ccccc3C(=O)OC)o2)cc1,50%,-23%,.,53%,i,3%
Cc1cccc(-n2ccnc2SCC(=O)N2CCCc3ccccc32)c1C,1%,-16%,4%,11µM*,i,1%
CCN1CCN(CCCNC(=O)c2ccc3c(c2)NC(=O)c2ccccc2S3)CC1,-5%,-14%,9%,-7%,i,-3%
OCCNCc1cc(Br)ccc1OCc1ccc(Cl)cc1Cl,?,16µM*,-27%,6.3µM*,?,?
SMILES,ATXN2 expr inh,HepG2 viability,GLP-1R agonist,GLP1R inv ag,ATXN viability,TGFb inhibitor
C=CCc1cccc(CNc2nc3ccccc3n2CCC)c1O,-17%,-102%,-2%,?,i,?
CCOc1ccc(NCc2cccn2-c2nnc(N3CCC(C(=O)NCCCN4CCCCC4C)CC3)s2)cc1 (stereo not drawn),.,20µM*,5%,?,i,-23%
Cc1ccccc1N=C(NOCc1ccc(Cl)cc1Cl)c1nonc1N,?,-1%,-5%,0%,?,13%
Cc1ccc(Cn2ncc(Cl)c(Cl)c2=O)cc1,?,-115%,-27%,-6%,.,?
COc1ccc(/C=N\NC(=O)c2ccccc2)cc1COc1ccc(F)cc1,11%,-9%,-5%,7.9µM*,i,0%
Cc1ccccc1C1(CC(=O)N2CC3CC4CC(C3)CC2C4)CC(=O)N(Cc2cccnc2)C1=O (stereo not drawn),.,.,.,.,i,.
COc1ccc(CCC(=O)Nc2ccc(OC)c(S(=O)(=O)N3CCCCC3)c2)cc1OC,-30%,-21%,5%,9%,?,?
Cc1ccc(C)c(Nc2nc3nonc3nc2Nc2cccc(C)c2C)c1,?,-45%,.,?,.,6.3µM*
CCCCCCNC(=O)O[C@H]1Cn2c(=O)n(CCCCCC)c(=O)n2[C@@H]2CN(S(=O)(=O)c3ccc(C)cc3)C[C@]12O,?,22µM*,0%,?,.,?
CCOc1ccc(CCNC(=O)CCCc2nnc3n(CC(C)C)c(=O)c4sccc4n23)cc1,.,-23%,.,5%,.,-21%
Cc1cc(S(=O)(=O)NCc2nc(N3CCCC3)c3cc(Cl)ccc3n2)c(C)s1,.,.,.,.,i,.
O=C(NCc1nnc2n1CCN(Cc1cccc(C(F)(F)F)c1)CC2)c1ccncc1,.,.,.,.,i,.
Cc1ccc2oc(-c3cccc(NC(=O)COc4ccc(Cl)cc4)c3C)nc2c1,.,-12%,.,.,.,-5%
COc1ccc(C2=NN(c3ccc(C=O)cc3)C(c3ccccc3)C2)cc1 (stereo not drawn),?,-40%,8%,10µM*,i,?
Cc1cccc(C)c1OC(=O)CSc1nnc(CNC(=O)c2ccccc2)o1,-12%,13%,.,-6%,i,-7%

# Assay outcomes: PubChem, National Center for Advancing Translational Sciences (NCATS)
